Screens from PubChem.
In the library only some 2.9% were active in any assay of this set; here they are far more common.
DRD3 antagonist = D3 dopamine receptor (human) antagonism; P35462; D3R cells, DiscoveRx beta-arrestin luminescence, antagonist mode; stronger effect = lower value; max response, negative = inhibition, %; 360,000 tested, 2.5% active; AID 652054; in the data active = max response below about -50%; inconclusive = no clear call, values can overlap the other calls
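Cells expressing the human receptor were seeded at 1500 cells/well, incubated overnight at 37 degrees C in 5% CO2, then exposed to library compounds with dopamine controls for 90 minutes at 37 degrees C before luminescent detection.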
TRPML1 ag = activates the human TRPML1 channel; Q9GZU1; TRPML1-expressing cells, Ca2+ dye fluorescence, FDSS; activation, % (no concentration beside the values); 410,000 tested, 0.12% active; AID 624414; in the data active = activation above about 50%; inconclusive = mostly about 30% to 49%
Target sequence (Q9GZU1 whole entry, looked up): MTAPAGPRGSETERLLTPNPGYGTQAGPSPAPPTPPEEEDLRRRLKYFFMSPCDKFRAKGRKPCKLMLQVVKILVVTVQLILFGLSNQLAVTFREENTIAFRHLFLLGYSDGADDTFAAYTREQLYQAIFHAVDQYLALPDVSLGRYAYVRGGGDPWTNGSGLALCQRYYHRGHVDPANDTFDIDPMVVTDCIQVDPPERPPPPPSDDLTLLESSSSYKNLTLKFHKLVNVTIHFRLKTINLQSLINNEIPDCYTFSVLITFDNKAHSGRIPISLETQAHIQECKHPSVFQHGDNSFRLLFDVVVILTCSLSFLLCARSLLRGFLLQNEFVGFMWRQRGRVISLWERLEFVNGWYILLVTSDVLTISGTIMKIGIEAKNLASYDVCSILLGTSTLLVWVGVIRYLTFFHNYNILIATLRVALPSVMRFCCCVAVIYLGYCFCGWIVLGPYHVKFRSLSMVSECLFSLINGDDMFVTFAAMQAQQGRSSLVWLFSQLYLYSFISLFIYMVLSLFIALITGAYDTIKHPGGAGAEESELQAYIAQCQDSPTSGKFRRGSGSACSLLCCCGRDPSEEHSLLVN
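Tet-induced TRPML1-DL cells, 1,500 per well, cultured overnight, were loaded with a no-wash Ca2+ dye for 45–90 min. Calcium fluorescence was recorded on the FDSS for 110 s after compound addition, before the EC80 agonist (4 uM 54-4) was added.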
D3 ag = activates the human D3 dopamine receptor; P35462; D3R DiscoveRx beta-arrestin cells, luminescence, 90 min; max activation, %; 410,000 tested, 0.58% active; in the data active = max activation above about 30%
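Agonist-mode cell screen: cells plated at 1500/well and incubated overnight at 37 °C, then exposed to library compounds for 90 min at 37 °C. Detection reagent was added for 30–60 min at room temperature, and luminescence was read.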
TRPML1 blocker = blocks the human TRPML1 channel; activity change, negative = inhibition, % (test concentration not listed); 390,000 tested, 0.02% active; TRPML1-inducible cells, Ca2+ dye fluorescence, FDSS; stronger effect = lower value; inhibition of EC80 agonist-evoked calcium signal; AID 624415; in the data active = activity change below about -50%; inconclusive = between about -30% and that limit;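 also: stimulus is agonist 54-4 at its EC80 concentration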
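TRPML1-DL cells, Tet-induced overnight (~16 h, 37 °C) at 1,500 cells/well, were loaded with Ca8 no-wash dye plus quencher for 45-90 min at room temperature. Compounds were pinned during FDSS kinetic reading; agonist 54-4 at EC80 (4 uM final) then added.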
A number is an active result; - = inactive; ? = inconclusive; . = no result given.

SMILES	DRD3 antagonist	TRPML1 ag	D3 ag	TRPML1 blocker
COc1ccc(N2CCN(C(=O)c3nn(-c4ccc(C)cc4)c(=O)n(C)c3=O)CC2)cc1	.	-	-	-
Cn1ncc2c(NCc3ccco3)ncnc21	.	-	.	.
O=S(=O)(c1ccc(-c2cc(C(F)(F)F)on2)s1)N1CCN(c2cccc(Cl)c2)CC1	.	-	-	-
COC(=O)c1[nH]c2ccc(C)cc2c1NS(=O)(=O)c1ccc(F)c(C)c1	-51.2	-	-	-
N#Cc1c(NC(=O)c2ccc([N+](=O)[O-])o2)sc2c1CCC2	-62.7	-	-	-
Cc1ccc(C(=O)N/C(=C/c2cccc([N+](=O)[O-])c2)C(=O)NC(C)C)cc1	-	-	-	-
CC(C)CC1C(C#N)=C(N)OC2=C1C(=O)CC(c1ccccc1)C2 (stereo not given)	-63	-	-	-
CCC(=O)O[C@]1(C(=O)CCl)[C@@H](C)C[C@H]2[C@@H]3C[C@H](F)C4=CC(=O)C=C[C@]4(C)[C@@]3(F)[C@@H](O)C[C@@]21C	.	.	-	.
CCN(CC)CCOC(=O)c1cccc(Br)c1	-57.7	-	-	-
CCCNC(=O)Cn1nc(-c2ccc(C)c(C)c2)c2cnc3ccc(OC)cc3c21	.	-	-	-
C=CCSc1nnc(NC(=O)COc2ccc3ccccc3c2)s1	-66	-	-	-
CCOC(=O)Cc1csc(NC(=O)Cn2cnc3c2c(=O)n(C)c(=O)n3C)n1	-	-	-	-
CCc1cccc(NC(=O)c2cc3c(=O)n(Cc4ccc(OC)cc4)ccc3nc2C)c1	.	-	-	-
COc1cccc(NC(=O)c2nn(-c3ccc(C)cc3)c(=O)n(C)c2=O)c1	.	-	-	-
CC1CCCN(CCS(=O)(=O)c2ccccc2)C1 (stereo not given)	-	-	-	-
Fc1ccc(-n2nnnc2-c2cnc(-c3cccs3)nc2C(F)(F)F)cc1	-	-	44	-
CC1CCN(CCOCCOc2ccccc2Br)CC1	-61	-	-	-
Cc1cccc(C(=O)NCC(=O)NCC(c2cccs2)N2CCOCC2)c1 (stereo not given)	-	-	-	-
COc1cccc(CN2CCN(C3CCN(c4ccccc4F)CC3)CC2CCO)c1 (stereo not given)	-110.4	-	-	-
Cc1n[nH]c(=S)n(NC(=O)CC(=O)Nn2c(=S)[nH]nc(C)c2=O)c1=O	-86	-	-	-
C/C=C1\NC(=O)[C@H]2CSSCC/C=C/[C@H](CC(=O)N[C@H](C(C)C)C(=O)N2)OC(=O)C(C(C)C)NC1=O (stereo not given in full)	.	.	-	.
COc1ccc(/C=N/NC(=O)c2nc(-c3ccccc3)cc(-c3ccccc3)n2)cc1OC	-	-	-	-
COCCNC(=O)Nc1cc(C(=O)NCc2ccc(C(C)C)cc2)ccc1N1CCCC1	.	-	-	-
CCN(CC)CCn1c(NC(=O)c2ccc(C)cc2)nc2ccccc21	-50.1	-	-	-
Cc1nc2ccccc2nc1/C=C/c1ccc(N(C)C)cc1	.	-	.	.
SMILES	DRD3 antagonist	TRPML1 ag	D3 ag	TRPML1 blocker
CC1CCN(CCCn2c(=S)[nH]c3ccc(N4CCOCC4)cc3c2=O)CC1	-80.9	-	-	-
Cc1nnc(SCC(=O)Nc2cccc(S(N)(=O)=O)c2)n1-c1ccccc1	-	-	-	-
O=C(Nc1ccc(Cl)cc1Cl)c1cc(S(=O)(=O)N2CCC3(CC2)OCCO3)ccc1F	.	-	-	-
Cc1coc2c(C)c3oc(=O)c(CCC(=O)N4C[C@H]5C[C@@H](C4)c4cccc(=O)n4C5)c(C)c3cc12	-	.	35	.
Cc1cc(-c2nn(-c3ccccc3F)cc2CN2CCCC(CO)C2)c(C)s1 (stereo not given)	-52.9	-	-	-
CCCN[C@H]1CCc2nc(N)sc2C1	-	-	87.7	-
COc1cccc(/C=C/c2nccc3ccccc23)c1OC	.	-	.	.
Nc1nc2c(s1)CCCCCCCCCC2	-	-	-	-
Cc1ccccc1NC(=O)c1ccc(F)c(S(=O)(=O)N(C)C2CCCCC2)c1	.	-	-	-
CCNc1ccc(/C=C2\C=Cc3ccccc32)cc1	.	-	.	.
Cc1ccc(NC(=O)C2=C(c3ccccc3)S(=O)(=O)CCS2(=O)=O)cc1	-71.3	-	-	-
Cc1n[nH]c(=S)n(NC(=O)/C=C/C(=O)Nn2c(=S)[nH]nc(C)c2=O)c1=O	-	-	-	-
O=C(CCN1C(=O)/C(=C/c2ccc(Cl)cc2)SC1=S)Nc1cccc(C(=O)O)c1	-	-	-	-
COc1cc2ccccc2cc1C(=O)N1CCN(c2nc3ccc(F)cc3s2)CC1	.	-	-	-
